The entries come from a sample that favours hits as a whole.
Methyltransferases: Primary Screen for Target Class Profiling of Small Molecule Inhibitors of Methyltransferases; purified enzyme, MTase-Glo SAH luminescence; stronger effect = lower value; 25,000 tested, 3.9% active; calls only at 40 µM; call rule not given here
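Each enzyme was assayed with SAM and its substrate. SAH formation detected by MTase-Glo luminescence; single-point 40 uM screen[…].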
An asterisk follows results filed as active; i = inactive; + = active, no number; ! = not active in a repeat. % is set by controls: 0 for no effect and ±100 for the full control effect.

SMILES	Methyltransferases
Cc1ccc(C)c(-c2cc(C(F)(F)F)nn2-c2ccc(S(N)(=O)=O)cc2)c1	+
COc1cccc(CN2C(=O)c3cc4sccc4n3CC2(C)C(=O)NC2CCC(C)CC2)c1 (stereo unspecified)	i
O=[N+]([O-])c1ccc(CNc2nc(NCc3cccc(C(F)(F)F)c3)nc3nc[nH]c23)cc1	+!
COc1ccc2cc3n(c2c1)CC(C)(C(=O)NC1CCCCCC1)N(CCN1CCCCC1C)C3=O (stereo unspecified)	i
CCCCCC(=O)N(c1ccc(OC)cc1)S(=O)(=O)c1ccc2c(c1)n(C)c(=O)n2C	i
O=C1NC(=O)/C(=C/c2ccc(-c3ccc(F)cc3O)o2)S1	+
CC1(C(=O)NC2CCCCC2)Cn2nc(-c3cccs3)cc2C(=O)N1Cc1ccccc1 (stereo unspecified)	i
O=C(COC(=O)C(Cc1c[nH]c2ccccc12)NC(=O)c1ccc(Cl)cc1)c1ccc(Br)cc1 (stereo unspecified)	i
C/C=C(\C)C(=O)OCC1OC(OCC2OC(OC3(CO)OC(CO)C(O)C3O)C(O)C(O)C2O)C(O)C(O)C1O (stereo unspecified)	i
O=C1c2cc3sccc3n2CC(C(=O)NC2CCCCCC2)(c2ccccc2)N1CCc1ccc(Cl)cc1 (stereo unspecified)	i
Cn1cc(CN2CCOc3cc([S+](=O)([O-])Nc4ccccc4)ccc3C2)cn1	i
COC(=O)c1cc2n(n1)CC(C)(C(=O)NC1CCCCCC1)N(Cc1ccc(OC)cc1OC)C2=O (stereo unspecified)	i
O=S1(=O)CCN(Cc2cc(NCC3CCOCC3)c3[nH]c(-c4ccccc4)cc3c2)CC1	+
CCCN1C(=O)c2cc(C(=O)NCc3ccccn3)nn2CC1(C)C(=O)NC1CCCC1 (stereo unspecified)	i
CC(C)n1c(=O)c2ccc(C(=O)NC3CCCCC3)cc2n2c(=O)n(Cc3ccc(F)cc3Cl)nc12	i
CCC(=O)N1CCOc2c(cc(-c3ccc(OC)c(OC)c3)cc2OC[C@H]2CCCN(C)C2)C1	+!
CC1=CC(=O)CC(C)(C)C1(O)CCC(C)O (stereo unspecified)	+
CC1CCCCC1NC(=O)C1(C)Cn2c(nc3ccccc32)C(=O)N1CCc1ccccc1 (stereo unspecified)	i
CCC(NS(=O)(=O)c1cc(-n2cccn2)ccc1OC)C1CC(O)C1 (stereo unspecified)	i
CC1CCC(NC(=O)C2(C)Cn3c(cc4sccc43)C(=O)N2Cc2cccnc2)CC1 (stereo unspecified)	i
CCCCNC(=O)Cn1ccc2cc(S(=O)(=O)N3CCCC3)ccc21	i
COc1ccccc1CNC(=O)C1(C)Cn2c(cc3ccccc32)C(=O)N1Cc1ccccc1Cl (stereo unspecified)	i
CCCSCCCN1C(=O)c2cc3oc(C)cc3n2CC1(C)C(=O)NC1CCCCCCC1 (stereo unspecified)	i
CCCn1c(=O)c2ccc(C(=O)NC(C)CC)cc2n2c(SCC(=O)NC(C)(C)C)nnc12 (stereo unspecified)	i
COc1ccc(CNC(=O)c2cnc3c(c2)N(C(=O)CCc2ccccc2)CCC3)cc1OC	i
SMILES	Methyltransferases
CCc1ccc(N2C(=O)c3cc(C(=O)OC)nn3CC2(C)C(=O)NC2CCCCC2)cc1 (stereo unspecified)	i
N#Cc1ccc(COC[C@H]2O[C@@H](n3c(NCc4ccc(Cl)c(Cl)c4)nc4c(N)ncnc43)[C@H](O)[C@@H]2O)cc1	+
CCn1c(=O)n(CC)c2cc(S(=O)(=O)Nc3ccc(F)cc3)ccc21	i
CC(C)c1cc2c(c(O)c1O)[C@@]13CCCC(C)(C)[C@@H]1[C@H](OC3=O)C2=O	i
CC1(C(=O)NCc2ccc(F)cc2)Cn2cnc(C(=O)NCc3ccc(F)cc3)c2C(=O)N1C1CC1 (stereo unspecified)	i
CCOC(=O)c1cc2n(n1)CC(C)(C(=O)NCc1ccccc1OC)N(CCc1ccc(SC)cc1)C2=O (stereo unspecified)	i
CC(C)(O)c1ccc2c(c1)ncn2-c1cccc(-c2ccccc2C#N)c1	+
C=C1C(=O)O[C@H]2CC(=C)[C@H]3CC[C@@](C)(O)[C@@H]3CC12 (stereo partly specified)	+
C=C1C(=O)O[C@@H]2/C=C(\C)C(=O)/C=C/[C@](C)(O)C[C@@H](OC(=O)C(C)C)[C@@H]12	+
O=S(=O)(O)c1ccc(Nc2ncnc3c2ncn3[C@@H]2O[C@H](CO)[C@@H](O)[C@H]2O)cc1	i
O=C(NCCCNc1nc(Nc2cccc(CN3CCOCC3)c2)ncc1C1CC1)C1CCC1	+
COc1cc(C2Oc3c(O)cc(CCCO)cc3C2CO)ccc1O[C@H]1O[C@H](C)[C@@H](O)[C@H](O)[C@@H]1O (stereo partly specified)	i
Oc1cccc(Nc2ccnc3[nH]c4ccccc4c23)c1	+
CCc1ccc(CNC(=O)c2ncn3c2C(=O)N(C2CC2)C(C)(C(=O)NCc2ccccc2OC)C3)cc1 (stereo unspecified)	i
CCOC(=O)c1cc2n(n1)CC(C)(C(=O)NC1CCCCCC1)N(Cc1ccccc1F)C2=O (stereo unspecified)	i
C=CCn1c(=O)c2ccc(C(=O)NC(C)C)cc2n2c(=O)n(CC(=O)NC3CCCC3)nc12	i
Cc1nn(C)c(=O)n1C1CCN(C(=O)c2ccco2)CC1	i
Cc1ccc(CNC(=O)C2(C)Cn3cnc(C(=O)Nc4ccccc4C)c3C(=O)N2C2CC2)cc1 (stereo unspecified)	i
CCc1cccc(N2C(=O)c3c(C(=O)OC)ncn3CC2(C)C(=O)NC2CCCC2)c1 (stereo unspecified)	i
CCOCCCNC(=O)N1Cc2c(sc3c2CCCC3)-n2cccc2C1c1cccc(OC)c1 (stereo unspecified)	i
CC12CCC3c4ccc(OC5OC(C(=O)O)C(O)C(O)C5O)cc4CCC3C1CCC2O (stereo unspecified)	i
CCOc1ccccc1NC(=O)N1Cc2c(sc3c2CCN(C)C3)-n2cccc2C1CC (stereo unspecified)	i
COC(=O)Cn1nc(-c2cccc(OC)c2)c2ccccc21	i
Cc1cccc(N2C(=O)c3cc4sccc4n3CC2(C)C(=O)NC2CCCCC2C)c1C (stereo unspecified)	i
CCCn1c(=O)c2ccccc2n2c(SCc3ccc(Cl)cc3)nnc12	i
SMILES	Methyltransferases
Cc1cccc(CNC(=O)C2(C)Cn3cnc(C(=O)N4CCCC4)c3C(=O)N2C2CC2)c1 (stereo unspecified)	i
CCCn1c(=O)c2ccc(C(=O)NC(C)C)cc2n2c(=O)n(CC(=O)N(C)c3ccc(F)cc3)nc12	i
COC(=O)c1ccc(O[C@@H]2O[C@H](CO)[C@@H](O)[C@H](O)[C@H]2O)c(OC)c1	i
Cc1ccc(C(=O)N2CCC(N3C(=O)C4(CCCC4)C3c3scnc3C)CC2)cn1 (stereo unspecified)	i
COc1cccc(CNC(=O)CCc2nnc3n(CCc4ccccc4)c(=O)c4ccccc4n23)c1	i
COc1ccc(OC)c(S(=O)(=O)N2CC[C@@H]3COCCN(C)[C@@H]3C2)c1	i
COc1cccc(NC(=O)N2CCn3cccc3C2C(C)C)c1 (stereo unspecified)	i
Cn1c2c(c3ccccc31)C(C(=O)NCc1ccc(F)cc1)N(c1ccc(Cl)cc1)C(=O)CS2 (stereo unspecified)	i
CCCSCCCNC(=O)c1cc2n(n1)CC(C)(C(=O)NCc1ccc(F)cc1)N(C)C2=O (stereo unspecified)	i

Screens deposited in PubChem by National Center for Advancing Translational Sciences (NCATS).
